In PubChem BioAssay (NCATS):
Results filed as inconclusive are left out. Entries that show only a call come without a potency. Calls of active or inactive are those of the source. The call rests on the fitted dose curve; in most records, active means well fitted inhibition curve with a large enough effect; inconclusive means small, poorly fitted or top-dose-only effect; inactive means no such curve, though single readings can be large or run the other way. Starred links: 1 amine or outer side, 2 acyl side, 3 side chain; linkers in the order of their positions; H or OH if unused. Positions of bridges follow the written chain, without caps; N, C: chain ends. Non-standard residues stand in square brackets, D forms with d. Residues, ends and D or L forms follow the SMILES beside them. Chains are numbered I, II in the order given. Actinocin(9to1) = Cc1c2oc3c(C)ccc(C(=O)[*:1])c3nc-2c(C(=O)[*:2])c(N)c1=O; NMeV = CN[CH](C(=O)O)C(C)C; Sar = CNCC(=O)O

Test: NS1 protein of Zika virus - qHTS assay to identify small molecule inhibitors in human HEK 293 cells (AID 1347053); further: nearly all actives have a fitted effect of over 55% in size
Conditions: HEK293 ZIKV MR766 infection, NS1 TR-FRET, 24 h; series mostly up to 46.1 µM
How it was run: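 Following 20 h seeding, HEK 293 cells took compound, then 1 h later ZIKV MR766 (MOI = 0.5). Incubation ran 24 h at 37 C before TR-FRET detection of NS1; a drop in signal indicates inhibition.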
Potency means the concentration at half of the fitted maximal effect.

| SMILES | Potency |
| --- | --- |
| CCCCCCCCCCCCCCCC(=O)OC[C@@H](NC(=O)C(Cl)Cl)[C@H](O)c1ccc([N+](=O)[O-])cc1 | inactive |
| Cn1cc(C[C@@H](N)C(=O)O)c2ccccc21 | inactive |
| Cc1cc(-c2nnc3n2CCCCC3)c(C)n1-c1ccccc1 | inactive |
| O=[N+]([O-])c1cn2c(n1)OC[C@@H](OCc1ccc(OC(F)(F)F)cc1)C2 | inactive |
| N[C@H]1CN(c2c(F)cc3c(=O)c(C(=O)O)cn(C4C[C@@H]4F)c3c2Cl)CC12CC2 (stereo partly drawn) | inactive |
| C=CC1=C(C(=O)O)N2C(=O)[C@@H](NC(=O)C(=NO)c3csc(N)n3)[C@H]2SC1 | inactive |
| C[C@H]1COc2c(N3CCN(C)CC3)c(F)cc3c(=O)c(C(=O)O)cn1c23 | inactive |
| CCNC(=O)c1cc2c(-c3cc(OCCN4CCCC4)c(Cl)cc3Cl)nc(N)nc2s1 | inactive |
| COC(=O)[C@H](CCCN=C(N)N)NS(=O)(=O)c1ccc(C)cc1 | inactive |
| Cn1cc(C=CC(=O)c2cccc(F)c2)cc1C=CC(=O)NO | inactive |
| C[C@@H]1CC[C@@]2(OC1)OC1CC3C4CC=C5CC(O)CCC5(C)C4CCC3(C)C1[C@@H]2C (stereo partly drawn) | inactive |
| CCN1CCN(C(=O)N[C@H](C(=O)N[C@@H]2C(=O)N3C(C(=O)O)=C(CSc4nnnn4C)CS[C@@H]23)c2ccc(O)cc2)C(=O)C1=O | inactive |
| CC(=O)O[C@H]1C[C@@H]2CC[C@H]3[C@H]4C[C@H]([N+]5(C)CCCCC5)[C@@H](OC(C)=O)[C@@]4(C)CC[C@@H]3[C@@]2(C)C[C@H]1[N+]1(C)CCCCC1 | inactive |
| O=C1c2c(O)cccc2[C@@H]([C@@H]2O[C@H](CO)[C@@H](O)[C@H](O)[C@H]2O)c2cc(CO)cc(O)c21 | inactive |
| O=C(O)CCCCC(CCSCc1ccccc1)SCc1ccccc1 (stereo not drawn) | inactive |
| OCCNC1CCCc2c1[nH]c1ccc(-c3ccccc3)cc21 (stereo not drawn) | 20.9 µM (active) |
| C=C1C(=O)O[C@H]2[C@@H]1CCC(C)=CCC[C@@]1(C)O[C@@H]21 | 9.35 µM (active) |
| CC[C@H](CC[C@@H](C)[C@H]1CC[C@H]2[C@@H]3CC=C4C[C@@H](O)CC[C@]4(C)[C@@H]3CC[C@]12C)C(C)C | inactive |
| CC(=O)OCC(=O)[C@@]12N=C(C)O[C@H]1C[C@H]1[C@@H]3CCC4=CC(=O)C=C[C@]4(C)[C@@H]3[C@@H](O)C[C@@]12C | inactive |
| COC(=O)[C@@H]1[C@H]2C[C@@H]3c4[nH]c5ccccc5c4CCN3C[C@@H]2CC[C@@H]1O | inactive |
| Cc1c2oc3c(C)ccc(C(=O)NC4C(=O)NC(C(C)C)C(=O)N5CCCC5C(=O)N(C)CC(=O)N(C)C(C(C)C)C(=O)OC4C)c3nc-2c(C(=O)NC2C(=O)NC(C(C)C)C(=O)N3CCCC3C(=O)N(C)CC(=O)N(C)C(C(C)C)C(=O)OC2C)c(N)c1=O (stereo not drawn) (I: TVP[Sar][NMeV] / II: TVP[Sar][NMeV]; ester I:1-I:C, II:1-II:C; linker I:N-II:N via Actinocin(9to1); configuration not given here) | 7.43 µM (active) |
| C[C@H](NC(=O)[C@@H](O)c1cc(F)cc(F)c1)C(=O)N[C@@H]1C(=O)N(C)c2ccccc2-c2ccccc21 | inactive |
| O=C1NCCc2[nH]c(-c3ccncc3)cc21 | 9.35 µM (active) |
| Cc1noc(-c2ccc(CSCCC(=O)O)cc2)c1NC(=O)OC(C)c1ccccc1Cl (stereo not drawn) | inactive |
| CC[C@H]1OC(=O)[C@H](C)[C@@H](O[C@H]2C[C@@](C)(OC)[C@@H](O)[C@H](C)O2)[C@H](C)[C@@H](O[C@@H]2O[C@H](C)C[C@H](N(C)C)[C@@H]2O)[C@](C)(OC)C[C@@H](C)C(=O)[C@H](C)[C@@H](O)[C@]1(C)O | inactive |
| CC(=O)SCC(Cc1ccccc1)C(=O)NCC(=O)OCc1ccccc1 (stereo not drawn) | inactive |
| COc1cccc2c1C(=O)c1c(O)c3c(c(O)c1C2=O)C[C@@](O)(C(=O)CO)C[C@@H]3O[C@H]1C[C@H](N)[C@@H](O)[C@H](C)O1 | 0.296 µM (active) |
| N#Cc1cc(NC(=O)Nc2nnc(-c3ccncc3)s2)ccc1-c1cn[nH]c1 | inactive |
